Consider eight sequences from publication PMC7862700, “An all-to-all approach to the identification of sequence-specific readers for epigenetic DNA modifications on cytosine”.

Holding throughout (experiment): DAPPL (digital affinity profiling via proximity ligation, sequencing); 10 mM Tris-HCl pH 7.5, 50 mM NaCl, 1 mM DTT, 4% glycerol, room temperature, 30 min; GST-TFs on glutathione beads, 16-mer random dsDNA library, 0.1% formaldehyde crosslink after washing; high values mean tight binding
Holding throughout (conditions): protein: recombinant; tags: N-terminal GST; dsDNA, one strand shown

The target of one test is T1, FLI1 (Homo sapiens, UniProt Q01543 1-452).
T1 sequence: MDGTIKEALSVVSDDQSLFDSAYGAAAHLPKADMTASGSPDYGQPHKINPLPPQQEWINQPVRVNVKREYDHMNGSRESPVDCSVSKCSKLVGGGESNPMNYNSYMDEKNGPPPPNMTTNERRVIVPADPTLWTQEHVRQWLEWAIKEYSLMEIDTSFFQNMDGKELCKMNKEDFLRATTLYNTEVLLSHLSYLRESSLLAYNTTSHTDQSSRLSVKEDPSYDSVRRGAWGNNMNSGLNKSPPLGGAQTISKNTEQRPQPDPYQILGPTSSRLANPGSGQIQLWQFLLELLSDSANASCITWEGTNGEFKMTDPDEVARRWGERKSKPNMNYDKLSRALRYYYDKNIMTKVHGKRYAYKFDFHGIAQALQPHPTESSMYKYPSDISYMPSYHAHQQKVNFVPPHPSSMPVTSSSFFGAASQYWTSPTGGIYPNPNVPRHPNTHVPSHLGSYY
The procedure, abridged:
(§1)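 Yeast served to express human transcription factors as GST fusions, which were then captured on glutathione beads and labelled with DNA barcodes. Pooled with a tag-only sample, they were incubated with 200 nmole of a 16-mer random double-stranded DNA library for 30 min at room temperature in Tris/NaCl/DTT/glycerol buffer, washed, crosslinked with 0.1% formaldehyde, ligated by proximity, amplified by PCR and sequenced. Dividing each hexamer's read frequency for a factor by its frequency for the tag-only sample gives the binding signal.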

The next test deals with T2, ELK1 (Homo sapiens, UniProt P19419 1-428).
T2 sequence: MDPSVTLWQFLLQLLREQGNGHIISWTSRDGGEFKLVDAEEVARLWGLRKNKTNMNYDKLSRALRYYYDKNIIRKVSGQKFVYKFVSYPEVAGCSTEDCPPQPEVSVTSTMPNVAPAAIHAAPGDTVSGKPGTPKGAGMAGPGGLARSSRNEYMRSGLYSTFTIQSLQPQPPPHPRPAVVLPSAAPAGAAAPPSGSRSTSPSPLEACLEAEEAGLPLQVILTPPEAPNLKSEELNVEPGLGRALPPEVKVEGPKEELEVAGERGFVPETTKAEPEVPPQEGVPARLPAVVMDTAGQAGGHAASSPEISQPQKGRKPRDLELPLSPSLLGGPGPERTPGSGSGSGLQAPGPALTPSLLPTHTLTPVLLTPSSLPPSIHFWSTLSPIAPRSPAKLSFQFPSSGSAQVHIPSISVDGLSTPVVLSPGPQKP
The procedure, abridged: as §1

The target of the next test is T3, GABPA (Homo sapiens, UniProt Q06546 1-454).
T3 sequence: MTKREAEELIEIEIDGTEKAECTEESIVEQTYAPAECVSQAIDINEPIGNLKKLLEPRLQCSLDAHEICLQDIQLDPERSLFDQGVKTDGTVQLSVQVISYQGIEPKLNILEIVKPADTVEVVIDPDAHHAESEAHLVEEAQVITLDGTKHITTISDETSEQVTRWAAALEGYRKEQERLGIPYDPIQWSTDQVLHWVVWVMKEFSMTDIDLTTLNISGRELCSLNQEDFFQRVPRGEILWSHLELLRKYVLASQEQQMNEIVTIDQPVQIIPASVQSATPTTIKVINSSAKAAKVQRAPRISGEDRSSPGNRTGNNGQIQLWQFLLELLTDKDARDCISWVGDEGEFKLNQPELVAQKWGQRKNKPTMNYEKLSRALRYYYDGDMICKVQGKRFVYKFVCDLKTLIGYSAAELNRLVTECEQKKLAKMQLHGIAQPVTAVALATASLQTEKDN
The method in brief:
as §1

A further test deals with T4, ERG (Homo sapiens, UniProt P11308 1-479).
T4 sequence: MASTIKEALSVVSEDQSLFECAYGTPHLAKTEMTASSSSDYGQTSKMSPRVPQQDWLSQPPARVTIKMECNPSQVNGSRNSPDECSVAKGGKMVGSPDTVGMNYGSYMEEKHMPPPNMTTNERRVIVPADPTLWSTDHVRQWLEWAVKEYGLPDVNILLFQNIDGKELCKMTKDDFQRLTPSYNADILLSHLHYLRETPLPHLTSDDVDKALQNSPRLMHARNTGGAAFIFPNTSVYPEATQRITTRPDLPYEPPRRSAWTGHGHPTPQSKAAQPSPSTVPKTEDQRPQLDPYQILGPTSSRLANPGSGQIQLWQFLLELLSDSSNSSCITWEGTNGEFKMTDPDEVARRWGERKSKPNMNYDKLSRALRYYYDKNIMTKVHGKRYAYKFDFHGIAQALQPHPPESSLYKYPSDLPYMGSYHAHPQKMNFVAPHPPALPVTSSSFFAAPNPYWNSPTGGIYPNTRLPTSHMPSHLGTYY
The method in brief: as §1

The target of the next test is ELF1 (Homo sapiens, UniProt P32519 1-619). The method in brief:
as §1

For a further test, the target named is T5, EHF (Homo sapiens, UniProt Q9NZC4 1-300).
T5 sequence: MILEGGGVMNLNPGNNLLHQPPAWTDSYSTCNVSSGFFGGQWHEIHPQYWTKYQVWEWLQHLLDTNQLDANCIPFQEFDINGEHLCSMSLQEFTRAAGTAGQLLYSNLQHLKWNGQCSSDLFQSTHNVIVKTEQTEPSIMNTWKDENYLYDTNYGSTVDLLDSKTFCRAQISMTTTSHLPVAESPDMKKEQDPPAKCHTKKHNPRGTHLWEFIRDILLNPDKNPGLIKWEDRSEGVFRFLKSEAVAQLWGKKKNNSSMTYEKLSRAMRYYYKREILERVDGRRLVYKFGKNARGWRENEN
The procedure, abridged:
as §1

A further test has as its target SPI1 (Homo sapiens, UniProt P17947 1-270). The procedure, abridged: as §1
In another test the target is SPIB (Homo sapiens, UniProt Q01892 1-262). The procedure, abridged:
as §1

A further test concerns the target T6, ELK3 (Homo sapiens, UniProt P41970 1-407).
T6 sequence: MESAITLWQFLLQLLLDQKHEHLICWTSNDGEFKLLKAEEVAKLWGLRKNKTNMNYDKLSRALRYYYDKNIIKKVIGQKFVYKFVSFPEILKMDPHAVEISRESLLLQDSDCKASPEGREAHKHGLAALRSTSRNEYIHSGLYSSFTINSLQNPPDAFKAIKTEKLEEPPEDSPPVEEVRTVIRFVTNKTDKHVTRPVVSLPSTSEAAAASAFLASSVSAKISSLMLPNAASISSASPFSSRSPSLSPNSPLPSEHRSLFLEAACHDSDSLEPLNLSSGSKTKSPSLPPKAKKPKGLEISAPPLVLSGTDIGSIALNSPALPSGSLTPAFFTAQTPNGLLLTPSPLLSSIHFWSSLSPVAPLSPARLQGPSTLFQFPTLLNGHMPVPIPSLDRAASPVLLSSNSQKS
The method in brief:
as §1

SPIB, sequence (Q01892 whole entry): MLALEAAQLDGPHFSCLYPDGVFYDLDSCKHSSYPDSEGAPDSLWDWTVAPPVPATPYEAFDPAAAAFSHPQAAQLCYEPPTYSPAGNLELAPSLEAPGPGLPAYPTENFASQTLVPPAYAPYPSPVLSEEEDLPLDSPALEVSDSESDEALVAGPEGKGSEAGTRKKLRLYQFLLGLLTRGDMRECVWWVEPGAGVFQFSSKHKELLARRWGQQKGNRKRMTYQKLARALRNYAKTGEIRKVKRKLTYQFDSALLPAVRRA
ELF1, sequence (P32519 whole entry): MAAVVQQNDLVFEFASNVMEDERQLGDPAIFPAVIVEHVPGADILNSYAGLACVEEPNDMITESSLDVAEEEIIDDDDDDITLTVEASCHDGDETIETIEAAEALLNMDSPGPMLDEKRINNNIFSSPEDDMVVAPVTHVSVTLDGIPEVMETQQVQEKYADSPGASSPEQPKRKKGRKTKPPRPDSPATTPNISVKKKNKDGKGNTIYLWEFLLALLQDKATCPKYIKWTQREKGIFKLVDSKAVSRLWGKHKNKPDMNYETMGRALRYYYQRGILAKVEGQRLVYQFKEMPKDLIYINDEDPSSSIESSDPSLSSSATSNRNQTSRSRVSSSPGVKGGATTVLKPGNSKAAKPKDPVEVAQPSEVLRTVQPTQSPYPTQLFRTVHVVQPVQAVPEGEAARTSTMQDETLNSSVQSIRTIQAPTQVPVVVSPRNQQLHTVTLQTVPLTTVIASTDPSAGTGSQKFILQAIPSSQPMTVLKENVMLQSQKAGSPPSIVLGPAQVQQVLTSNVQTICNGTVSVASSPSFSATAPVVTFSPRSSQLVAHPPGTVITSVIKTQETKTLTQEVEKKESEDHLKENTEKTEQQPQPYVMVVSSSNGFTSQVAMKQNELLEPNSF

Take CCCATA: the binding signal in the test with FLI1 was 1.23 fold enrichment (6-mer frequency, TF over GST control); with ELK1, 1.26 fold enrichment (6-mer frequency, TF over GST control); in the test with GABPA, 1.33 fold enrichment (6-mer frequency, TF over GST control); in the test with ERG it was 1.24 fold enrichment (6-mer frequency, TF over GST control); in the test with ELF1, 1.21 fold enrichment (6-mer frequency, TF over GST control); with EHF, 1.13 fold enrichment (6-mer frequency, TF over GST control). For the same sequence, the binding signal in the test with SPI1 is 1.18 fold enrichment (6-mer frequency, TF over GST control); in the test with SPIB, 1.34 fold enrichment (6-mer frequency, TF over GST control); with ELK3, 1.21 fold enrichment (6-mer frequency, TF over GST control).

In the case of TACTCC, the binding signal was 1.3 fold enrichment (6-mer frequency, TF over GST control) with FLI1; 1.2 fold enrichment (6-mer frequency, TF over GST control) in the test with ELK1; 1.49 fold enrichment (6-mer frequency, TF over GST control) with GABPA; 1.35 fold enrichment (6-mer frequency, TF over GST control) with ERG; 1.37 fold enrichment (6-mer frequency, TF over GST control) with ELF1; 1.26 fold enrichment (6-mer frequency, TF over GST control) in the test with EHF. Also, the binding signal in the test with SPI1 was 1.24 fold enrichment (6-mer frequency, TF over GST control); in the test with SPIB it was 1.23 fold enrichment (6-mer frequency, TF over GST control); with ELK3, 1.44 fold enrichment (6-mer frequency, TF over GST control).

Take TTATCG: the binding signal is 1.17 fold enrichment (6-mer frequency, TF over GST control) with FLI1; 1.28 fold enrichment (6-mer frequency, TF over GST control) with ELK1; 1.3 fold enrichment (6-mer frequency, TF over GST control) with GABPA; 1.3 fold enrichment (6-mer frequency, TF over GST control) with ERG; 1.25 fold enrichment (6-mer frequency, TF over GST control) with ELF1; 1.25 fold enrichment (6-mer frequency, TF over GST control) with EHF. For the same sequence, the binding signal in the test with SPI1 was 1.15 fold enrichment (6-mer frequency, TF over GST control); with SPIB it was 1.13 fold enrichment (6-mer frequency, TF over GST control); with ELK3, 1.17 fold enrichment (6-mer frequency, TF over GST control).

CGTATT: the binding signal with FLI1 was 1.24 fold enrichment (6-mer frequency, TF over GST control); with ELK1 it was 1.18 fold enrichment (6-mer frequency, TF over GST control); with GABPA it was 1.12 fold enrichment (6-mer frequency, TF over GST control); with ERG, 1.15 fold enrichment (6-mer frequency, TF over GST control); with ELF1, 1.11 fold enrichment (6-mer frequency, TF over GST control); with EHF, 1.12 fold enrichment (6-mer frequency, TF over GST control). In addition, the binding signal with SPI1 is 1.17 fold enrichment (6-mer frequency, TF over GST control); with SPIB, 1.24 fold enrichment (6-mer frequency, TF over GST control); with ELK3, 1.38 fold enrichment (6-mer frequency, TF over GST control).

Take ACATCT: the binding signal is 1.39 fold enrichment (6-mer frequency, TF over GST control) in the test with FLI1; 1.35 fold enrichment (6-mer frequency, TF over GST control) in the test with ELK1; 1.35 fold enrichment (6-mer frequency, TF over GST control) in the test with GABPA; 1.34 fold enrichment (6-mer frequency, TF over GST control) in the test with ERG; 1.38 fold enrichment (6-mer frequency, TF over GST control) with ELF1; 1.3 fold enrichment (6-mer frequency, TF over GST control) in the test with EHF. The binding signal is 1.4 fold enrichment (6-mer frequency, TF over GST control) with SPI1; 1.27 fold enrichment (6-mer frequency, TF over GST control) in the test with SPIB; 1.44 fold enrichment (6-mer frequency, TF over GST control) in the test with ELK3.

Take CTCTGC: the binding signal in the test with FLI1 is 1.71 fold enrichment (6-mer frequency, TF over GST control); in the test with ELK1, 1.6 fold enrichment (6-mer frequency, TF over GST control); in the test with GABPA it was 1.56 fold enrichment (6-mer frequency, TF over GST control); with ERG, 1.46 fold enrichment (6-mer frequency, TF over GST control); with ELF1, 1.58 fold enrichment (6-mer frequency, TF over GST control); with EHF, 1.57 fold enrichment (6-mer frequency, TF over GST control). Besides, the binding signal is 1.53 fold enrichment (6-mer frequency, TF over GST control) with SPI1; 1.52 fold enrichment (6-mer frequency, TF over GST control) with SPIB; 1.4 fold enrichment (6-mer frequency, TF over GST control) with ELK3.

Turning to AATGTC, the binding signal was 1.16 fold enrichment (6-mer frequency, TF over GST control) with FLI1; 1.21 fold enrichment (6-mer frequency, TF over GST control) with ELK1; 1.23 fold enrichment (6-mer frequency, TF over GST control) with GABPA; 1.27 fold enrichment (6-mer frequency, TF over GST control) in the test with ERG; 1.22 fold enrichment (6-mer frequency, TF over GST control) with ELF1; 1.29 fold enrichment (6-mer frequency, TF over GST control) in the test with EHF. For the same sequence, the binding signal in the test with SPI1 is 1.23 fold enrichment (6-mer frequency, TF over GST control); in the test with SPIB, 1.25 fold enrichment (6-mer frequency, TF over GST control); with ELK3 it was 1.23 fold enrichment (6-mer frequency, TF over GST control).

On to AGATCC, for which the binding signal is 1.05 fold enrichment (6-mer frequency, TF over GST control) in the test with FLI1; 1.12 fold enrichment (6-mer frequency, TF over GST control) in the test with ELK1; 1.09 fold enrichment (6-mer frequency, TF over GST control) with GABPA; 1.15 fold enrichment (6-mer frequency, TF over GST control) with ERG; 1.1 fold enrichment (6-mer frequency, TF over GST control) in the test with ELF1; 1.12 fold enrichment (6-mer frequency, TF over GST control) with EHF. For the same sequence, the binding signal in the test with SPI1 was 1.03 fold enrichment (6-mer frequency, TF over GST control); with SPIB, 1.18 fold enrichment (6-mer frequency, TF over GST control); with ELK3, 1.1 fold enrichment (6-mer frequency, TF over GST control).
